# Reference: the supplement of paper PMC8728848
# The sample as a whole holds a higher share of the strongest signals than the screen did.
# Assays:
# Test in all cases: glycan array binding signal (z-score within array); higher = stronger binding
# Details in all cases: glycan notation: IUPAC condensed, linker removed
# Fuc(a1-2)Gal(b1-3)GlcNAc = biological target: Fuc(a1-2)Gal(b1-3)GlcNAc
# In short: (§1)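 The Consortium for Functional Glycomics database supplied 3228 glycan arrays, of which those lacking an available protein sequence were dropped. The binding signal, a within-array Z-score, was averaged across arrays of the same protein sequence and across linkers. Negative scores can be read as non-binding.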
# [1] = biological target: Fuc(a1-3)[Gal(b1-4)]GlcNAc(b1-4)Gal(b1-4)[Fuc(a1-3)]GlcNAc
# In short: as §1
# [2] = biological target: Gal(b1-3)GlcNAc(b1-3)Gal(b1-4)Glc
# In short: as §1
# [3] = biological target: Gal(b1-3)GlcNAc(b1-3)Gal(b1-4)GlcNAc
# In short: as §1
# [4] = biological target: Gal(b1-3)[Fuc(a1-4)]GlcNAc
# In short: as §1
# [5] = biological target: Gal(b1-3)[Neu5Ac(a2-6)]GalNAc
# In short: as §1
# [6] = biological target: Gal(b1-3)[Neu5Ac(a2-6)]GlcNAc(b1-6)Gal(b1-4)Glc
# In short: as §1
# [7] = biological target: Gal(b1-3)[Neu5Ac(b2-6)]GalNAc
# In short: as §1
# [8] = biological target: Gal(b1-4)GalNAc(a1-3)[Fuc(a1-2)]Gal(b1-4)GlcNAc
# In short: as §1
# [9] = biological target: Gal(b1-4)GlcNAc(b1-6)Gal(b1-4)GlcNAc(b1-6)GalNAc
# In short: as §1
# Gal6S(b1-4)Glc = biological target: Gal6S(b1-4)Glc
# In short: as §1
# Glc(a1-6)Glc(a1-6)Glc = biological target: Glc(a1-6)Glc(a1-6)Glc
# In short: as §1
# Glc(b1-6)Glc = biological target: Glc(b1-6)Glc
# In short: as §1
# [10] = biological target: GlcNAc(b1-2)Man(a1-3)[GlcNAc(b1-2)Man(a1-6)]Man(b1-4)GlcNAc(b1-4)GlcNAc
# In short: as §1
# [11] = biological target: Neu5Ac(a2-3)Gal(b1-4)GlcNAc(b1-3)Gal(b1-4)GlcNAc
# In short: as §1
# [12] = biological target: Neu5Ac(a2-3)Gal(b1-4)[Fuc(a1-3)]GlcNAc(b1-3)Gal(b1-4)[Fuc(a1-3)]GlcNAc(b1-3)Gal(b1-4)[Fuc(a1-3)]GlcNAc
# In short: as §1
# [13] = biological target: Neu5Ac(a2-6)GalNAc(b1-4)GlcNAc
# In short: as §1
# [14] = biological target: Neu5Ac(a2-8)Neu5Ac(a2-8)Neu5Ac(a2-8)Neu5Ac(a2-3)[GalNAc(b1-4)]Gal(b1-4)Glc
# In short: as §1
# [15] = biological target: Fuc(a1-2)[GalNAc(a1-3)]Gal(b1-3)GlcNAc
# In short: as §1
# [16] = biological target: Fuc(a1-3)[GalNAc(b1-4)]GlcNAc
# In short: as §1
# Gal(a1-4)Gal(b1-4)Glc = biological target: Gal(a1-4)Gal(b1-4)Glc
# In short: as §1
# Gal(a1-4)GlcNAc = biological target: Gal(a1-4)GlcNAc
# In short: as §1
# [17] = biological target: Gal(b1-3)[Fuc(a1-4)]GlcNAc(b1-3)Gal(b1-3)[Fuc(a1-4)]GlcNAc
# In short: as §1
# [18] = biological target: Gal(b1-4)GlcNAc(a1-6)Gal(b1-4)GlcNAc
# In short: as §1
# Gal3S(b1-4)Glc = biological target: Gal3S(b1-4)Glc
# In short: as §1
# Gal4S(b1-4)GlcNAc = biological target: Gal4S(b1-4)GlcNAc
# In short: as §1
# GalNAc(a1-3)GalNAc = biological target: GalNAc(a1-3)GalNAc
# In short: as §1
# GlcA(b1-3)GlcNAc = biological target: GlcA(b1-3)GlcNAc
# In short: as §1
# [19] = biological target: GlcNAc(b1-2)Gal(b1-3)GalNAc
# In short: as §1
# GlcNAc(b1-3)Gal = biological target: GlcNAc(b1-3)Gal
# In short: as §1
# [20] = biological target: GlcNAc(b1-4)Gal(b1-4)GlcNAc
# In short: as §1
# [21] = biological target: GlcNAc(b1-4)[GlcNAc(b1-6)]GalNAc
# In short: as §1
# GlcNAc3Prop(b1-4)GlcNAc = biological target: GlcNAc3Prop(b1-4)GlcNAc
# In short: as §1
# Man(a1-3)[Man(a1-6)]Man = biological target: Man(a1-3)[Man(a1-6)]Man
# In short: as §1
# [22] = biological target: Man(a1-3)[Man(a1-6)]Man(a1-6)[Man(a1-2)Man(a1-3)]Man(b1-4)GlcNAc(b1-4)GlcNAc
# In short: as §1
# [23] = biological target: Neu5Ac(a2-3)Gal(b1-3)GlcNAc6S
# In short: as §1
# [24] = biological target: Neu5Ac(a2-3)Gal(b1-3)[Fuc(a1-4)]GlcNAc(b1-3)Gal(b1-4)[Fuc(a1-3)]GlcNAc
# In short: as §1
# [25] = biological target: Neu5Ac(a2-3)Gal(b1-4)[Fuc(a1-3)]GlcNAc(b1-6)[Gal(b1-3)]GalNAc
# In short: as §1
# [26] = biological target: Neu5Ac(a2-6)Gal(b1-4)GlcNAc(b1-2)Man(a1-3)[GlcNAc(b1-2)Man(a1-6)]Man(b1-4)GlcNAc(b1-4)GlcNAc
# In short: as §1
# [27] = biological target: Neu5Ac(a2-6)Gal(b1-4)GlcNAc(b1-2)Man(a1-3)[Neu5Ac(a2-6)Gal(b1-4)GlcNAc(b1-2)Man(a1-6)]Man(b1-4)GlcNAc(b1-4)GlcNAc
# In short: as §1
# [28] = biological target: Neu5Ac(a2-6)Gal(b1-4)GlcNAc(b1-2)Man(a1-6)[Gal(b1-4)GlcNAc(b1-2)Man(a1-3)]Man(b1-4)GlcNAc(b1-4)GlcNAc
# In short: as §1
# [29] = biological target: Neu5Ac(a2-6)Gal(b1-4)GlcNAc(b1-3)Gal(b1-4)[Fuc(a1-3)]GlcNAc(b1-3)Gal(b1-4)[Fuc(a1-3)]GlcNAc
# In short: as §1
# [30] = biological target: Neu5Ac(a2-8)Neu5Ac(a2-8)Neu5Ac(a2-3)Gal(b1-4)Glc
# In short: as §1
binder,measurement,setting,value
LKPARMA (Neurospora crassa) (protein) MSFHVTAEDARRIEVRDNRTILFARLRREDGEWNDASYELDQIIGNNDGHFQWGGGQNFTETAEDIRFHPKEGAAEQPILRARLRDCNGEFHDRDVNLTEIVENVNGEFQAKF,glycan array binding signal (z-score),Fuc(a1-2)Gal(b1-3)GlcNAc,-0.25
same,glycan array binding signal (z-score),[1],-0.077
same,glycan array binding signal (z-score),[2],4.93
same,glycan array binding signal (z-score),[3],-0.249
same,glycan array binding signal (z-score),[4],-0.251
same,glycan array binding signal (z-score),[5],-0.234
same,glycan array binding signal (z-score),[6],5.09
same,glycan array binding signal (z-score),[7],-0.251
same,glycan array binding signal (z-score),[8],-0.149
same,glycan array binding signal (z-score),[9],-0.252
same,glycan array binding signal (z-score),Gal6S(b1-4)Glc,-0.252
same,glycan array binding signal (z-score),Glc(a1-6)Glc(a1-6)Glc,7.12
same,glycan array binding signal (z-score),Glc(b1-6)Glc,6.76
same,glycan array binding signal (z-score),[10],-0.251
same,glycan array binding signal (z-score),[11],-0.235
same,glycan array binding signal (z-score),[12],-0.212
same,glycan array binding signal (z-score),[13],-0.252
same,glycan array binding signal (z-score),[14],-0.248
"Regenerating Gene I (Homo sapiens), P05451 (protein) MAQTSSYFMLISCLMFLSQSQGQEAQTELPQARISCPEGTNAYRSYCYYFNEDRETWVDADLYCQNMNSGNLVSVLTQAEGAFVASLIKESGTDDFNVWIGLHDPKKNRRWHWSSGSLVSYKSWGIGAPSSVNPGYCVSLTSSTGFQKWKDVPCEDKFSFVCKFKN",glycan array binding signal (z-score),Fuc(a1-2)Gal(b1-3)GlcNAc,0.417
same,glycan array binding signal (z-score),[15],-0.479
same,glycan array binding signal (z-score),[16],0.315
same,glycan array binding signal (z-score),Gal(a1-4)Gal(b1-4)Glc,3.58
same,glycan array binding signal (z-score),Gal(a1-4)GlcNAc,0.102
same,glycan array binding signal (z-score),[3],-0.537
same,glycan array binding signal (z-score),[17],-0.396
same,glycan array binding signal (z-score),[18],0.071
same,glycan array binding signal (z-score),Gal3S(b1-4)Glc,0.272
same,glycan array binding signal (z-score),Gal4S(b1-4)GlcNAc,0.291
same,glycan array binding signal (z-score),GalNAc(a1-3)GalNAc,-0.588
same,glycan array binding signal (z-score),Glc(a1-6)Glc(a1-6)Glc,-0.118
same,glycan array binding signal (z-score),GlcA(b1-3)GlcNAc,0.836
same,glycan array binding signal (z-score),[19],-0.206
same,glycan array binding signal (z-score),GlcNAc(b1-3)Gal,-0.215
same,glycan array binding signal (z-score),[20],2.18
same,glycan array binding signal (z-score),[21],1.91
same,glycan array binding signal (z-score),GlcNAc3Prop(b1-4)GlcNAc,-0.533
same,glycan array binding signal (z-score),Man(a1-3)[Man(a1-6)]Man,7.74
same,glycan array binding signal (z-score),[22],-0.594
same,glycan array binding signal (z-score),[23],-0.09
same,glycan array binding signal (z-score),[24],5.84
same,glycan array binding signal (z-score),[25],-0.128
same,glycan array binding signal (z-score),[26],-0.412
same,glycan array binding signal (z-score),[27],-0.473
same,glycan array binding signal (z-score),[28],-0.33
same,glycan array binding signal (z-score),[29],-0.304
same,glycan array binding signal (z-score),[30],-0.596
